A short description of test [1]: qHTS assay for small molecules that induce genotoxicity in human embryonic kidney cells expressing luciferase-tagged ATAD5 - cell viability (AID 651634; calls by dose curve; note: nearly all actives have a fitted effect of over 25% in size; note: potency is the fitted concentration of half-maximal effect). In a few lines: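 Here HEK293T cells with the ATAD5 luciferase reporter are incubated with test compounds for 15.5 hr, and cytotoxicity is then gauged by measuring protease activity in live cells using fluorescence.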
For orientation: qHTS replaces the single test concentration by a dilution series.

Test [2] in a line: qHTS assay for small molecule disruptors of the mitochondrial membrane potential - cell viability (AID 720634; calls by dose curve; note: nearly all actives have a fitted effect of over 20% in size; note: potency is the fitted concentration of half-maximal effect;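 for activity change, negative = cytotoxicity: human HepG2 liver cancer cells; series mostly up to about 83 µM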). In a few lines:
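Viability of HepG2 cells is scored from ATP content by luminescence; cells are exposed to compound for 1 hr at 37 C and 5% CO2, then dosed with m-MPI dye before the CellTiter-Glo reagent.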

The nature of test [3]: qHTS assay for small molecule disruptors of the mitochondrial membrane potential (AID 720635). Note: potency is the fitted concentration of half-maximal effect. Put shortly: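 HepG2 cells (2,000/well) attached overnight at 37C, then took compound for 1 hr at 37C, 5% CO2. Mito-MPS dye was added for 30 min; fluorescence was read at 490/535 nm (monomers) and 540/590 nm (aggregates).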
Test [4] is described as follows: qHTS assay to test for compound auto fluorescence at 590 nm (red) in HepG2 cells (AID 720674). In a few lines:
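Compound auto-fluorescence is scored relative to Rose Bengal sodium, measured at 540/590 nm in live HepG2 cultures after 1 hr compound contact (37 C, 5% CO2).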

Test [5] is described as follows: qHTS assay to test for compound auto fluorescence at 460 nm (blue) in HEK293 cells (AID 720678). Put shortly:
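Triamterene serves as the blue fluorophore standard. Compound signal at 405/460 nm is read in HEK293 wells (2,000 cells, 10% dialyzed FBS) after overnight treatment at 37C.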

A short description of test [6]: qHTS assay to test for compound auto fluorescence at 590 nm (red) in HEK293 cells (AID 720679). In a few lines:
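We plated HEK293 cells in 10% dialyzed FBS medium, let them adhere for 4-5 hr, then added 23 nL compound. Overnight at 37C and 5% CO2 preceded fluorescence measurement at 540/590nm.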

Test [7] in a line: qHTS assay for small molecules that induce genotoxicity in human embryonic kidney cells expressing luciferase-tagged ATAD5 (AID 651632). Note: nearly all actives have a fitted effect of over 15% in size. Put shortly: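 DMSO vehicle served as the control. HEK293T reporter cells, 16 hr at 37C, then 30 min Amplite at room temperature; ATAD5 induction is measured as luciferase activity.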
Test [8] is described as follows: qHTS assay to test for compound auto fluorescence at 535 nm (green) in HepG2 cells (AID 720675).
Test [9] can be described thus: qHTS assay for small molecule agonists of the p53 signaling pathway - cell viability (AID 651633; calls by dose curve;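 note: p53RE-bla HCT reporter cells with a stable beta-lactamase p53 reporter; series mostly up to about 83 µM; nearly all actives have a fitted effect of over 30% in size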). In a few lines:
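p53RE-bla cells, seeded at 4,000 per well and rested 5 h at 37 C/5% CO2, received compounds in DMSO for 16 h at 37 C. CellTiter-Glo was then added, and luminescence was read after 30 min at room temperature to gauge cytotoxicity.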

Molecules are shown by their SMILES. Values joined by “and” are separate entries in the source; they are usually repeats but may differ in a detail not shown here. Equal values may be shown once. A number with no mark means an inactive call. Results filed as inconclusive are left out. Active and inactive are the calls of the source. Unless noted, calls come from the whole dose curve; as a rule, active = well fitted curve in the direction sought with a large enough effect in the repeat runs; inconclusive = weak or mixed curves; inactive = no such curve, though single readings can be large; an effect the other way counts as inactive or inconclusive.
% is set by controls: 0 for no effect and ±100 for the full control effect.

For the compound `C=CC(=O)OCCOCCOC(=O)C=C`, the Potency in test [1] is 61.4 µM (active). Also, the Potency result in test [2], in test [3], in [4] and in [6] was “inactive” in each case. Further, in test [5], the compound was called inactive.

Take `O=C(O)c1nc(Cl)c(Cl)c(Cl)c1Cl`: the Potency result in [7], in test [1], in [3], in [4], in test [8] and in [6] was “inactive” throughout. In [5], the compound was called inactive.

Turning to `CN(C)c1ccc(/C=C/c2ccc([N+](=O)[O-])cc2)cc1`, the activity change, negative = cytotoxicity in test [9] was -6.1% [at 8.08 µM]; in test [2], -8.24% [at 8.08 µM]. Further, the activity, negative = cytotoxicity in [1] was 49.6% [at 8.08 µM]. Besides, in test [4], the fluorescence, relative to Rose Bengal is 0% [at 3.72 µM]. Further, the fluorescence, % of triamterene in [5] is 0.0267% [at 3.72 µM]. Besides, the fluorescence, % of fluorescent control in test [6] is 0.111% [at 3.72 µM].

On to `CCc1c(C(=O)NN2CCCCC2)nn(-c2ccc(Cl)cc2Cl)c1-c1ccc(Br)cc1`, for which the Potency entry in test [7], in [1], in [2], in [8] and in test [6] was “inactive” each time. Also, the Potency in [3] was 24.3 µM (active). Further, in test [5], the compound was classed as inactive.

For `CCCCCCCCCCO[C@@H]1O[C@H](CO)[C@@H](O)[C@H](O)[C@H]1O`, the Potency result in [7], in test [2], in test [4] and in [6] was “inactive” each time. Moreover, in test [5], the compound was called inactive.

With `OC(C#CCN1CCCC1)(c1ccccc1)c1ccccc1`, the Potency result in test [7], in test [1], in test [2] and in test [6] was “inactive” in each case. In addition, in test [5], the compound was called inactive.

For `Nc1ccc(N)c2c1C(=O)c1ccccc1C2=O`, the Potency result in test [7], in [4], in test [8] and in test [6] was “inactive” each time. Further, in test [1], the Potency is 27.3 µM (active). Also, the result in test [5] was inactive.

As for `CCCCNc1ccc(C(=O)OCCOCCOCCOCCOCCOCCOCCOCCOCCOC)cc1`, the Potency result in test [7], in [1] and in [2] was “inactive” each time. Moreover, in test [3], the Potency was 3.2 µM (active). The fluorescence, relative to Rose Bengal in test [4] is -0.666% [at 18.6 µM]. Also, the fluorescence, % of triamterene in test [5] is -0.29% [at 18.6 µM]. Also, in [6], the fluorescence, % of fluorescent control is 0.183% [at 18.6 µM].

On to `Nc1ncn([C@H]2C[C@H](O)[C@@H](CO)O2)c(=O)n1`, for which the Potency result in test [9], in test [1], in test [4], in test [8] and in test [6] was “inactive” each time. Moreover, the compound was called inactive in test [5].

Turning to `CCCCCCCC/C=C\CCCCCCCC(=O)OCC`, the Potency result in test [7], in test [2], in test [3], in test [8] and in [6] was “inactive” in each case. Besides, the call in test [5] was inactive.

Regarding `C=CC(=O)OCCOCCOCCOCCOC(=O)C=C`, the Potency result in test [9], in test [2], in test [3], in [4], in test [8] and in [6] was “inactive” in each case. Moreover, in [1], the Potency is 54.8 µM (active). The call in [5] was inactive.

On to `CC(C)O.CC(C)O.CCOC(=O)/C=C(\C)O.CCOC(=O)/C=C(\C)O.[Ti]`, for which the Potency result in test [1], in test [2], in test [4], in test [8] and in [6] was “inactive” in each case. The compound was classed as inactive in [5].

Take `CC(C)C[C@H]1C(=O)N2CCC[C@H]2[C@]2(O)O[C@](NC(=O)[C@@H]3C=C4c5cccc6[nH]c(Br)c(c56)C[C@H]4N(C)C3)(C(C)C)C(=O)N12`: the Potency result in [7], in [8] and in test [6] was “inactive” throughout. For the same compound, the Potency in [3] is 10.6 µM (active) and 8.23 µM (active). In test [5], the compound was called inactive.

`O=C(CS)Nc1ccccc1`: the Potency entry in test [7], in test [2], in test [4], in [8] and in test [6] was “inactive” in each case. In addition, the compound was classed as inactive in test [5].

For `CCC(C)c1cc(C(C)(C)C)c(O)c(C(C)(C)C)c1` (centres undefined), the Potency result in [7], in test [1], in [2], in test [4], in [8] and in test [6] was “inactive” each time. For the same compound, in test [3], the Potency was 21.3 µM (active). In addition, the result in test [5] was inactive.

As for `CCOC(=O)C(F)(F)F`, the Potency entry in test [7], in test [1], in test [2], in test [4], in [8] and in test [6] was “inactive” throughout. The outcome in [5] was inactive.

In the case of `COc1cccc(N(C)C(=S)Oc2ccc3c(c2)CCCC3)n1`, the Potency entry in test [1], in test [4], in test [8] and in test [6] was “inactive” in each case. Besides, the Potency in test [3] is 29.8 µM (active). In addition, the compound was called inactive in test [5].

`COc1cc(Cl)ccc1Oc1ccc(Cl)cc1Cl`: the Potency result in test [7], in test [1], in test [4], in test [8] and in test [6] was “inactive” each time. For the same compound, the Potency in test [3] is 23.6 µM (active). Also, the compound was classed as inactive in test [5].

For `Cc1[nH]c(C)c(Cl)c(=O)c1Cl`, the Potency entry in [7], in [1], in test [2], in [3], in test [8] and in test [6] was “inactive” throughout. The result in [5] was inactive.

As for `CNCCCCOc1ccccc1Cc1ccccc1`, the Potency entry in test [7], in [1], in [2], in [4], in test [8] and in test [6] was “inactive” each time. Besides, in test [5], the compound was classed as inactive.

Regarding `Cc1cccc(C)c1OCC(=O)N[C@@H](Cc1ccccc1)[C@@H](O)C[C@H](Cc1ccccc1)NC(=O)[C@H](C(C)C)N1CCCNC1=O`, the Potency result in test [7], in [4] and in [6] was “inactive” throughout. Further, the Potency in test [1] is 26.6 µM (active). Further, the result in test [5] was inactive.

Consider `S=C([S-])NCCNC(=S)[S-].[Mn+2]`, for which the Potency entry in test [7], in test [1], in test [2], in [8] and in test [6] was “inactive” each time. The result in test [5] was inactive.

For the compound `O=C1CCCCCCCCCCCC(=O)OCCO1`, the Potency result in [7], in [1], in test [2], in test [4], in [8] and in test [6] was “inactive” each time. Besides, the compound was called inactive in test [5].

For the compound `CCCNCC(O)COc1ccccc1C(=O)CCc1ccccc1` (centres undefined), the Potency result in [9], in test [1], in [2], in test [4], in test [8] and in [6] was “inactive” in each case. For the same compound, the compound was called inactive in test [5].

Regarding `Cc1cccc(Nc2ccccc2)c1`, the Potency result in test [9], in [4], in test [8] and in test [6] was “inactive” each time. The Potency in [3] is 43.3 µM (active). In addition, the compound was called inactive in test [5].

With `O=C(Nc1ccccc1)c1ccccc1O`, the Potency entry in [7], in [1], in test [4], in [8] and in [6] was “inactive” throughout. Also, the figures for the Potency in [2] and in test [3] were 27.3 µM (active) and 2.43 µM (active), respectively. Also, the call in [5] was inactive.

Turning to `CCCCCCCCCCCCCCOS(=O)(=O)O`, the Potency entry in [7], in test [1], in test [2], in test [4], in test [8] and in test [6] was “inactive” in each case. The call in [5] was inactive.

For `O=C1C(O)=C(O)C(=O)C(O)=C1O`, the Potency entry in test [7], in test [1], in test [2], in test [3], in test [8] and in test [6] was “inactive” each time. The compound was classed as inactive in test [5].

In the case of `C=CCOc1ccccc1OCC(O)CNC(C)C` (centres undefined), the Potency result in test [7], in [1] and in test [2] was “inactive” throughout. Also, the fluorescence, relative to Rose Bengal in test [4] was -0.0179% [at 18.6 µM]. The fluorescence, % of triamterene in test [5] is 0.0129% [at 18.6 µM]. Further, in test [6], the fluorescence, % of fluorescent control is 0.157% [at 18.6 µM].

For `CCCCCCCC#N`, the Potency entry in [7], in [1], in [2], in [3], in test [4] and in [8] was “inactive” each time. Moreover, in test [6], the Potency result is “inactive”. Further, the compound was called inactive in test [5].

On to `CCCCCCCCCCCc1ccccc1`, for which the Potency entry in test [7], in test [1], in [2], in [4], in test [8] and in [6] was “inactive” throughout. Also, the result in [5] was inactive.

As to `CCO[C@H](Cc1ccc(OCCc2ccc(OS(C)(=O)=O)cc2)cc1)C(=O)O`, the Potency entry in test [7], in test [1], in [2], in test [3], in test [4] and in test [6] was “inactive” throughout. Moreover, in [5], the compound was classed as inactive.

In the case of `COc1cc(Cl)c(OC)cc1N`, the Potency entry in test [1], in test [2], in test [4], in test [8] and in test [6] was “inactive” each time. Besides, in test [5], the call was inactive.

With `C#Cc1cccc(Nc2ncnc3cc(OCCOC)c(OCCOC)cc23)c1`, the Potency entry in test [7], in test [2], in test [4], in [8] and in test [6] was “inactive” throughout. In addition, the result in test [5] was inactive.

Consider `CC1CCC(=O)C1=O` (centres undefined), for which the Potency entry in test [7], in test [1], in test [2], in test [3], in test [4] and in test [8] was “inactive” each time. Moreover, in test [6], the Potency result is “inactive”. Moreover, the call in test [5] was inactive.

The values above are taken from PubChem BioAssay (Tox21).
